According to PubChem BioAssay:
Records with an inconclusive call do not appear. Activity calls are given as the source filed them. Unless noted, how the calls were made is not given here.

What was measured:
[1] = rescue of PC12 cells from polyQ htt toxicity – LDH release (AID 1610); details: PC12 mutant huntingtin toxicity, final LDH at 4 uM, stronger effect = lower value
[2] = polyglutamine aggregate formation blockers (AID 1604); details: polyglutamine-induced protein aggregation inhibition assay; stronger effect = higher value; tested at 2.5 µM
[3] = glutamate transport activators, MN-1 cells, MN-1 cell line (AID 1612); details: MN-1 motor neuron cells, stronger effect = higher value;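 further: tested at 1 µM final; 0% = mean of DMSO vehicle wells on each plate; positive means more glutamate uptake than control and negative means less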
[4] = 75Q-TubH aggregate inhibition, S. cerevisiae, yeast (AID 1616); details: S. cerevisiae 75Q-TubH polyglutamine aggregation suppression; stronger effect = higher value
[5] = test system: Neuropilin-2 / VEGF-C interaction (human); assay: small molecules blocking Neuropilin-2/VEGF-C interaction – biochemical, microplate binding format, z-score (AID 743281); details: microplate NRP2/VEGF-C binding assay; stronger effect = lower value
[6] = viability loss in pontine glioma line – cell-based, SU-DIPG-XIII, MIPE4.0, CellTiter-Glo, qHTS, dose response (AID 1347061; cut-off not given, nearly all actives have AC50 up to about 37 µM;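 further: cells exposed to compound for 48 hours before readout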); details: CellTiter-Glo ATP luminescence
[7] = viability loss in pontine glioma line – cell-based, SU-DIPG-IV, MIPE4.0, CellTiter-Glo, qHTS, dose response (AID 1347063; cut-off not given, nearly all actives have AC50 up to about 30 µM;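 further: compound exposure lasted 48 hours before the viability readout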); details: CellTiter-Glo ATP luminescence
[8] = GFP-Q80 aggregate reduction, neuronal-like cells, cell-based, NGF-treated PC12, GFPQ80 (AID 1614); details: PC12 NGF-treated GFP-polyQ80 inclusion reduction;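 further: lower means fewer inclusions and 0 means no inclusions at all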
[9] = compounds altering circadian rhythm period length – cell-based, LOPAC library, luminescence reporter (AID 2774); details: circadian reporter cells, at 7 µM, actives lie on both sides;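 further: values are relative to mean of DMSO wells on each plate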
[10] = test system: Hepatitis C virus NS3 helicase; assay: blockers of NS3h binding to ssDNA – biochemical, fluorescence polarization, LOPAC1280 library, primary screen (AID 687035; in the data active means inhibition above about 37%); details: Purified HCV NS3 helicase, Cy5-dT15 ssDNA binding fluorescence polarization; stronger effect = higher value; concentration not given here
[11] = compounds altering Cy5-DNA-NS3h complex signal – biochemical, LOPAC1280, artefact control for HCV NS3 helicase inhibitor project (AID 687037); details: Cy5-DNA-NS3h complex fluorescence interference counterscreen
[12] = biological target: NAD(+) hydrolase SARM1 (Homo sapiens) (UniProt Q6SZW1); assay: blocking NAD cleavage by SARM1 SAM-TIR – cell lysate, NAD-Glo luminescence (AID 1508614;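 active means compound whose remaining NAD level is above about 45 nM, limit read from the data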); details: SAM-TIR HEK293T lysate NADase, at 1 µM, stronger effect = higher value
Sequence of NAD(+) hydrolase SARM1 (Homo sapiens) (Q6SZW1 whole entry, looked up): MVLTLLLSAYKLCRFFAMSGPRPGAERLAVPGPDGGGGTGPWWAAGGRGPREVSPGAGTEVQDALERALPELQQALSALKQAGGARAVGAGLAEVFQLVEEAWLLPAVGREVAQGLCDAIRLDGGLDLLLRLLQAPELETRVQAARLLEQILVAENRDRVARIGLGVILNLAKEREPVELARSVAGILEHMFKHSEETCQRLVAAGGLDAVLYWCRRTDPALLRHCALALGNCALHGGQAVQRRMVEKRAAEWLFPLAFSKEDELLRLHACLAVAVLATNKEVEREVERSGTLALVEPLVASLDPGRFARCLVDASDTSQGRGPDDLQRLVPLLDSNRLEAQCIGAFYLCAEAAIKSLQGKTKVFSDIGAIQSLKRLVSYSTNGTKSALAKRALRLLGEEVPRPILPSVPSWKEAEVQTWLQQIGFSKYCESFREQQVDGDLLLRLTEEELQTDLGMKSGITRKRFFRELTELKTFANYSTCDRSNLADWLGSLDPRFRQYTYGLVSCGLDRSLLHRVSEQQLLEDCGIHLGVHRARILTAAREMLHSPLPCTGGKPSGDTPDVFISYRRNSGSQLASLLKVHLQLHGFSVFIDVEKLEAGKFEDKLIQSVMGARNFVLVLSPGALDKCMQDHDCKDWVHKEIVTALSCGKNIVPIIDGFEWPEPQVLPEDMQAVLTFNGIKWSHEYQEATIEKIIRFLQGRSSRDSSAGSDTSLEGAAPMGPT

CC[C@H]1OC(=O)[C@H](C)[C@@H](O[C@H]2C[C@@](C)(OC)[C@@H](O)[C@H](C)O2)[C@H](C)[C@@H](O[C@@H]2O[C@H](C)C[C@H](N(C)C)[C@H]2O)[C@](C)(O)C[C@@H](C)CN(C)[C@H](C)[C@@H](O)[C@]1(C)O
normalised LDH release [1]: 0.795

NC(Cc1cc(I)c(Oc2ccc(O)c(I)c2)c(I)c1)C(=O)O (stereo unspecified)
inhibition of aggregation [2]: 79.3%
glutamate uptake change [3]: -8.22%
aggregation suppression score [4]: 0.825

C=CCc1ccc(O)c(-c2ccc(O)c(CC=C)c2)c1
z-score [5]: -0.759 (inactive)
outcome [6]: inactive
AC50 [7]: 23.5 µM (active)

CC(C)OC(=O)CCC/C=C\C[C@@H]1[C@@H](CC[C@@H](O)CCc2ccccc2)[C@H](O)C[C@@H]1O
z-score [5]: -0.836 (inactive)

CN1CCC[C@H]1c1cccnc1
inhibition of aggregation [2]: 47.1%
glutamate uptake change [3]: 15.4%
inclusion score [8]: 2
aggregation suppression score [4]: 1.26
period change [9]: 0.09 h (inactive)
inhibition [10]: 0% (inactive)
fluorescence ratio (interference) [11]: 1 (inactive)
remaining NAD [12]: 10 nM (inactive)
